Measured values as given in PubChem BioAssay AID1345085 (National Center for Advancing Translational Sciences (NCATS), 2018).
Inconclusive results are not listed. Calls of active or inactive are those of the source. Calls follow the shape of the dose curve; as a rule, active = well fitted cell-killing curve with a large enough effect; inconclusive = small, poorly fitted or top-dose-only effect, or effect the other way; inactive = no such curve, though single readings can be large or run the other way.

system: SW626; assay: Confirmatory qHTS for gynecologic anti-cancer compounds from libraries of approved drugs and bioactive compounds; conditions: gynecologic cancer cell panel viability, ATPlite luminescence, 48 h; series mostly up to 57.6 µM; activity change, negative = viability loss: at the top concentration; also: nearly all actives have a fitted effect of over 55% in size
Summary of the method: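 Seeding 1,000 cells per well preceded overnight (16 h) attachment, after which 48 h drug treatment across 57.5 uM–0.977 nM (11 points) was applied. Remaining cellular ATP, detected by ATPlite luminescence, defined IC50.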
% is scaled to controls: 0 for no effect and ±100 for the full control effect; potency is read from the fitted curve at half-maximal effect.

SMILES	activity change, negative = viability loss	Potency
Cc1cc(SCc2sc(-c3ccc(C(F)(F)F)cc3)nc2C)ccc1OCC(=O)O	2.54% (inactive)	–
COc1ccc2cc3[n+](cc2c1OC)CCc1cc2c(cc1-3)OCO2	0.945% (inactive)	–
CCCCN(CCCC)CC(O)c1cc(Cl)cc2c1-c1ccc(Cl)cc1/C2=C/c1ccc(Cl)cc1 (stereo not drawn)	5.04% (inactive)	–
CN(C)CCC(CSc1ccccc1)Nc1ccc(S(=O)(=O)NC(=O)c2ccc(N3CCN(Cc4ccccc4-c4ccc(Cl)cc4)CC3)cc2)cc1[N+](=O)[O-] (stereo not drawn)	–	7.69 µM (active)
CC(C)C[C@H](NC(=O)[C@@H](NC(=O)c1cccc(-c2ccccc2)n1)[C@@H](C)O)B(O)O	–	0.0385 µM (active)
Nc1ncn([C@@H]2O[C@H](CO)[C@@H](O)[C@H]2O)c(=O)n1	0.885% (inactive)	–
COc1cc(N2CCC(N)CC2)ccc1Nc1ncc(Cl)c(-c2c[nH]c3ccccc23)n1	–	21.7 µM (active)
COc1cc2ncnc(Nc3ccc(F)c(Cl)c3)c2cc1OCCCN1CCOCC1	-20.8% (inactive)	–
CCN(CC)CCNC(=O)c1c(C)[nH]c(/C=C2\C(=O)Nc3ccc(F)cc32)c1C	–	22.4 µM (active)
CN(Cc1cnc2nc(N)nc(N)c2n1)c1ccc(C(=O)N[C@@H](CCC(=O)O)C(=O)O)cc1	39.2% (inactive)	–
COc1ccccc1N1CCN(CC(O)COc2cccc3ccccc23)CC1 (stereo not drawn)	6.89% (inactive)	–
Cc1cnc(Nc2ccc(CN3CCOCC3)cc2)nc1Nc1cccc(S(=O)(=O)NC(C)(C)C)c1	–	15.3 µM (active)
CC(=O)O[C@H]1C(=O)[C@@]2(C)[C@H]([C@H](OC(=O)c3ccccc3)[C@]3(O)C[C@H](OC(=O)[C@H](O)[C@@H](NC(=O)c4ccccc4)c4ccccc4)C(C)=C1C3(C)C)[C@]1(OC(C)=O)CO[C@@H]1C[C@@H]2O	-9.14% [at 10.7 µM] (inactive)	–
COc1cccc2c1C(=O)c1c(O)c3c(c(O)c1C2=O)C[C@@](O)(C(=O)CO)C[C@@H]3O[C@H]1C[C@H](N)[C@H](O[C@@H]2CCCCO2)[C@H](C)O1	–	7.69 µM (active)
C[C@@H](Oc1cc(-c2cnn(C3CCNCC3)c2)cnc1N)c1c(Cl)ccc(F)c1Cl	–	21.7 µM (active)
CCC1C(=O)N(C)c2cnc(Nc3ccc(C(=O)NC4CCC(N5CCN(CC6CC6)CC5)CC4)cc3OC)nc2N1C(C)C (stereo not drawn)	–	7.69 µM (active)
CN(C)c1ccc2nc3ccc(=[N+](C)C)cc-3sc2c1	–	8.63 µM (active)

SMILES	activity change, negative = viability loss	Potency
OCCNC1CCCc2c1[nH]c1ccc(-c3ccccc3)cc21 (stereo not drawn)	–	19.3 µM (active)
O=C1c2c(O)ccc(O)c2C(=O)c2c(NCCNCCO)ccc(NCCNCCO)c21	–	6.85 µM (active)
Cc1ccc(C(=O)Nc2ccc(Oc3cc4cnn(C)c4cc3-c3cn[nH]c3)c(F)c2)c(=O)n1-c1ccc(F)cc1	–	4.32 µM (active)
O=C1N(c2ccccc2)c2ccccc2C1(Cc1ccncc1)Cc1ccncc1	4.32% (inactive)	–
CC(C)C[C@H](NC(=O)[C@H](Cc1ccccc1)NC(=O)c1cnccn1)B(O)O	–	0.0137 µM (active)
CNc1nc(Nc2ccc(C(=O)N3CCOCC3)cc2OC)ncc1Cl	5.85% (inactive)	–
Cc1[nH]c2ccccc2c1CCNCc1ccc(/C=C/C(=O)NO)cc1	–	0.0968 µM (active)
CN[C@@H](C)C(=O)N[C@H]1CN(C(=O)CC(C)C)CC[C@H]2CC[C@@H](C(=O)NC(c3ccccc3)c3ccccc3)N2C1=O	-11.7% (inactive)	–
CC(C)n1c(/C=C/[C@@H](O)C[C@@H](O)CC(=O)O)c(-c2ccc(F)cc2)c2ccccc21	–	1.37 µM (active)
CN(C)C(CCOc1cccc2ccccc12)c1ccccc1 (stereo not drawn)	-9.38% (inactive)	–
N#CC1(c2cccc(C(=O)Nc3cc(Oc4ccc5nc(NC(=O)C6CC6)sc5n4)ccc3F)c2Cl)CC1	–	4.85 µM (active)
CC[C@H](CC#N)OC(=O)N[C@@H](C)c1cccc(NC(=O)Nc2ccc(-c3cnco3)c(OC)c2)c1	-9.55% (inactive)	–
Oc1cn2c(n1)Nc1ccc(Cl)c(Cl)c1C2	2.36% [at 19.5 µM] (inactive)	–
Cn1c(=O)c(F)c(Nc2ccc(I)cc2F)c2c(=O)n(CC(O)CO)cnc21 (stereo not drawn)	–	0.0544 µM (active)
COc1cc(N2CCC(N(C)C)CC2)ccc1Nc1ncc(Cl)c(Nc2ccccc2P(C)(C)=O)n1	–	3.85 µM (active)
Cc1cc(CN2CCN(c3c(Br)cnc4nc(-c5ccc(N6CCN(C)CC6)cc5)[nH]c34)CC2)no1	–	24.3 µM (active)
